Results as given in ChEMBL document CHEMBL1157539, “Thousands of chemical starting points for antimalarial lead identification” (Nature, 2010).

How the values were obtained:
Plasmodium falciparum [1] = test: GSK_TCMDC: Inhibition of Plasmodium falciparum 3D7 in whole red blood cells, using parasite LDH activity as an index of growth. Test compounds present at 2uM; type: functional
Plasmodium falciparum [2] = test: GSK_TCMDC: Inhibition of Plasmodium falciparum Dd2 in whole red blood cells, using parasite LDH activity as an index of growth. Test compounds present at 2uM; type: functional

Row | Compound | Inhibition (Plasmodium falciparum [1]) [%] | Inhibition (Plasmodium falciparum [2]) [%]
1 | CCOc1cc2ncnc(Nc3ccc(OCc4c(Cl)cccc4Cl)c(OC)c3)c2cc1OCC.Cl | 89 | 12
2 | CCCCc1cc(Cc2cnc(N)nc2N)cc(OC)c1OC.Cl | 86 | 0
3 | COc1cc(Cc2cnc(N)nc2N)cc(OCCCC(=O)O)c1OC | 84 | 0
4 | CN(C)C(=S)N/N=C1/C(=O)Nc2ccccc21 | 95 | 96
5 | CCCCCCn1ccc2c3c(N)nc(N)nc3ccc21 | 99 | 91
6 | O=c1c2ccc(Sc3ccccn3)cc2n(-c2ccccc2)c2cc(Sc3ccccn3)ccc12 | 89 | 70
7 | CC(=O)Oc1c(Cl)c(C)nc(C)c1-c1ccc(Oc2ccc(Cl)cc2)cc1 | 98 | 96
8 | Cl.Nc1nc(N)c2c(n1)CCc1cc(Br)ccc1-2 | 87 | 4
9 | CC(C)Cn1ccc2c3c(N)nc(N)nc3ccc21 | 96 | 96
10 | C=CCOc1ccc(Cc2cnc(N)nc2N)cc1CCC | 93 | 0
11 | CCOC(=O)N1CCN(CCCCCNc2cc(C)nc(NC(=N)Nc3ccc(Cl)cc3)n2)CC1.Cl | 100 | 0
12 | Cc1nc(C)c(-c2ccc(Oc3ccc(Cl)c(Cl)c3)cc2)c(O)c1Br | 97 | 96
13 | CCCCSc1ccc(CNCCCCCCNCc2ccc(SCCCC)c3ccccc23)c2ccccc12.CS(=O)(=O)O | 94 | 48
14 | Cc1nc(NCc2ccccc2)cc(Nc2cc(NCc3ccccc3)nc(C)n2)n1 | 90 | 32
15 | Cc1nc(C)c(-c2cccc(Oc3ccc(Cl)cc3)c2)c(O)c1Br | 96 | 97
16 | COCCOCCOCCn1ccc2c3c(N)nc(N)nc3ccc21 | 97 | 0
17 | COc1cc(Cc2cnc(N)nc2N)cc(OCCCC#N)c1OC | 86 | 0
18 | COc1ccc(Cc2cnc(N)nc2N)cc1OCCCOc1ccccc1 | 91 | 4
19 | Cc1[nH]c(C)c(-c2ccc(Oc3ccc(Cl)cc3)cc2)c(=O)c1Cl | 91 | 16
20 | COc1cc(Cc2cnc(N)nc2N)cc(OCCCS(=O)(=O)O)c1OC | 88 | 0

Row | Compound | Inhibition (Plasmodium falciparum [1]) [%] | Inhibition (Plasmodium falciparum [2]) [%]
21 | CC(CO)(CO)NCc1cc2ccc3ccsc3c2c2ccccc12.CS(=O)(=O)O | 96 | 98
22 | CCc1cc(COc2ccc(CNCCC(C)C)cc2I)c(OCc2ccccc2)c(COc2ccc(CNCCC(C)C)cc2I)c1.Cl | 89 | 15
23 | COc1ccc(C2c3ccccc3-c3nc(N)nc(N)c3C2C)cc1 (stereo not drawn) | 97 | 0
24 | Nc1nc(N)c2c(ccc3[nH]c(-c4ccccc4Cl)nc32)n1 | 100 | 100
25 | Nc1nc(N)c2cc(Cc3ccc([N+](=O)[O-])cc3)cnc2n1.O=S(=O)(O)O | 91 | 0
26 | CCCCOc1c(CCNCCCCNCCc2cc(OC)c3ccccc3c2OCCCC)cc(OC)c2ccccc12.CS(=O)(=O)O | 91 | 47
27 | CCCCc1nc2nc(N)nc(N)c2cc1CCC | 97 | 0
28 | Nc1nc(N)c2c(Oc3cccc(Cl)c3)cccc2n1 | 97 | 7
29 | COc1cc(Cc2cnc3nc(N)nc(N)c3c2C)cc(OC)c1OC | 95 | 98
30 | CC(C)(C)c1ccc(-c2nnc(N)nc2N)cc1 | 92 | 0
31 | Cl.Nc1nc(N)c2c3c(ccc2n1)NCCC3 | 97 | 0
32 | CN(C)S(=O)(=O)n1ccc2c3c(N)nc(N)nc3ccc21 | 94 | 0
33 | Cl.Oc1c(CNC2CCCCC2)cc(Cl)c2ccccc12 | 98 | 100
34 | CC(=NNc1nc2ccccc2s1)c1ccccn1.Cl | 88 | 47
35 | COc1cc(CCNC(=O)Cc2ccc3ccccc3c2)ccc1OCc1ccccc1 | 93 | 61
36 | CN=C(N)c1ccc(NC(=O)C=Cc2ccc(C(=O)Nc3ccc(C(N)=NC)cc3)cc2)cc1.Cl | 97 | 100
37 | CCc1ccc(Cc2cnc3nc(N)nc(N)c3c2C)cc1 | 97 | 0
38 | Cc1nc(N)nc(N)c1-c1cc(Cl)c(Cl)c(Cl)c1 | 97 | 0
39 | CCN(c1ccc(O)c(CN2CCCCC2)c1)c1ccc([N+](=O)[O-])cn1.Cl | 94 | 64
